# Laboratory results: PubChem BioAssay (NCI)
# Compounds without any hit were thinned out: in the full panel of roughly 83,000, 20% have a hit.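 Step 1: grow cells in 96-well plates. Step 2: add test compound at a single concentration. Step 3: incubate 48 h. Step 4: record percent growth.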 Unmarked numbers belong to inactive results. Calls of active or inactive are those of the source. The calls were made as follows: active = growth percent below 10; inactive = the rest.
# What was measured:
# Experiment in all cases: NCI-60 one-dose screen, 48 h (100 = growth as untreated, 0 = no growth, -100 = all killed)
# Settings in all cases: 10 µM unless noted
# [1] = system: DU-145 prostate
# [2] = system: K-562 leukemia
# [3] = system: MALME-3M melanoma
# [4] = system: MDA-MB-231 breast
# [5] = system: RXF 393 renal
# [6] = system: SF-268 CNS
# [7] = system: SF-295 CNS
# [8] = system: SF-539 CNS
# [9] = system: UACC-257 melanoma
# [10] = system: M14 melanoma
# [11] = system: HCT-15 colon
# [12] = system: HT29 colon
# [13] = system: SNB-75 CNS
# [14] = system: SNB-19 CNS
# [15] = system: U251 CNS
# [16] = system: PC-3 prostate
# [17] = system: SK-MEL-5 melanoma
# [18] = system: UACC-62 melanoma
# [19] = system: LOX IMVI melanoma
# [20] = system: SK-MEL-28 melanoma
Structure (SMILES),growth [1],growth [2],growth [3],growth [4],growth [5],growth [6] [%],growth [7],growth [8],growth [9],growth [10],growth [11],growth [12],growth [13],growth [14] [%],growth [15],growth [16],growth [17],growth [18],growth [19],growth [20] [%]
O=[N+]([O-])c1ccc(Oc2nc(Nc3ccc(O[C@H]4CO[C@H]5[C@@H]4OC[C@@H]5O)c(Cl)c3)ncc2F)c(Cl)c1,27.3%,22.2%,18.6%,26.8%,13.6%,31.6,26.4%,19.5%,43.9%,23.9%,26.2%,24.8%,-2.13% (active),56.6,23.6%,34%,-90.9% (active),-8.64% (active),16.7%,32.3
CCc1ccc(Oc2c(-c3ccc(OCc4ccc(Cl)cc4)cc3O)n[nH]c2C(F)(F)F)cc1,15%,3.36% (active),-28.3% (active),27.6%,65%,30,88.1%,56.6%,6.85% (active),30.5%,12.8%,86.1%,36.6%,25.4,9.9% (active),13.9%,-14% (active),17.9%,7.09% (active),22.9
COc1cc(C(=O)c2cc(C)c3[nH]c4ccc(O)cc4c3c2C)cc(OC)c1OC,-13.4% (active),7.07% (active),-8.11% (active),28.3%,31.9%,24,9.6% (active),1.71% (active),64.8%,22.3%,8.88% (active),14.5%,37.3%,54.1,11.5%,24.9%,-49.4% (active),59.8%,13%,55.7
CCN1C(=O)N(CC)C2Nn3c(s/c(=C4\C(=O)N(CCC(C)C)c5ccccc54)c3=O)=NC21 (stereo not given),96.3%,26.1%,79.8%,78.3%,84.5%,82.5,98.5%,86.8%,66.3%,56.6%,47%,112%,59.2%,88.6,87.7%,63.2%,89.5%,67.1%,91.7%,78.6
Cc1cccc2c1S/C(=C/c1ccc([N+](=O)[O-])cc1)C2=O,106%,42.2%,99.4%,103%,140%,103,89.8%,101%,108%,98.2%,100%,92.5%,82.4%,98.4,78.4%,91.5%,99.4%,72.6%,93.1%,114
Oc1ccc(CCl)c2cccnc12,88.1%,43.9%,37.3%,94.5%,75.7%,73.2,99%,90.3%,24.9%,61.6%,36.6%,104%,64.7%,80.6,59.7%,83.6%,89.9%,100%,55%,82.9
CCc1cccc2c3c(sc12)C(c1ccc(F)cc1)C(C#N)=C(N)O3 (stereo not given),24.5%,12.4%,75.9%,21.1%,1.43% (active),54.5,8.12% (active),2.76% (active),74.2%,19.2%,14.5%,12.7%,24.1%,39.8,29.2%,20.4%,27.4%,39%,14.6%,60.5
CCS(=O)(=O)c1ncnc2nc[nH]c12,112%,101%,106%,111%,113%,104,99.8%,95.1%,93.1%,88.1%,101%,93.2%,90.9%,97.9,95.6%,76.4%,98.7%,94.1%,101%,107
COc1ccc(/C=C(\C#N)n2nnc3c(F)cccc32)cc1,2.45% (active),12.1%,36.8%,21%,-21.3% (active),39.7,5.51% (active),-27.4% (active),62.6%,-16.2% (active),13.8%,13.4%,-58.8% (active),30.7,23.7%,29.8%,32.3%,29.5%,19.8%,36.4
Cc1cccc2c3c(sc12)C(c1ccc(F)cc1)C(C#N)=C(N)O3 (stereo not given),7.98% (active),8.65% (active),73.8%,26.9%,38.7%,27.8,5.18% (active),-15.3% (active),68.2%,10.4%,8.13% (active),9.55% (active),23.4%,23.8,25.5%,8.46% (active),-3.29% (active),24.9%,9.86% (active),62
COc1cc2cc(Oc3ccc(NC(=O)Nc4cccc(C(F)(F)F)c4)cc3)c(C)nc2cc1OCCN1CCOCC1,33.5%,11.6%,55%,57.9%,62%,55.8,26.7%,73.7%,31%,34.3%,27.2%,35.3%,77.8%,30.7,28%,15.7%,6.62% (active),50.8%,38.2%,68.8
COc1ccc(CN2c3ccccc3Sc3ccccc32)c(F)c1,20.5%,8.99% (active),57%,60.4%,0.721% (active),52.3,7.51% (active),-3.66% (active),52.3%,11.2%,35.4%,3.61% (active),-5.99% (active),40.9,30%,30.3%,25.8%,33.1%,52.7%,53
COc1ccc2c(c1)c(-c1nn3cc(-c4cccs4)nc3s1)cn2C,89.7%,51%,72.1%,54.1%,96.3%,80.3,66.9%,81.3%,105%,71.6%,47.6%,52.1%,50.3%,82.5,65.9%,69.6%,66.7%,64.1%,54.1%,97.8
Nc1nc(Cl)cc(=O)n1Cc1ccccc1,98.9%,106%,93.2%,92%,101%,103,95.5%,96.2%,93.1%,93.3%,98.3%,103%,82.3%,93.7,101%,95.7%,108%,88.6%,92.1%,108
Cc1ccc2sc3c(NCCCN)nc4ccccc4c3c(=O)c2c1,15.4%,-37.7% (active),104%,-14.6% (active),71.4%,65.1,88%,58%,101%,15%,-12.2% (active),-47.4% (active),78.1%,74.6,6.32% (active),65.4%,90.6%,94.1%,-97.7% (active),95.3
Cc1nc(NC(=O)COc2ccc(/C=C3\Cc4ccc(Cl)cc4C3=O)cc2)sc1C,112%,106%,238%,93.7%,135%,119,110%,101%,110%,114%,104%,114%,108%,106,99.4%,91.9%,111%,98.8%,72.7%,132
